# High-throughput results as filed in PubChem.
# RGS7-Gao – human RGS7-Galphao interaction regulation | 220,000 tested, 0.35% active | AID 1439 | P09471 | Multiplexed bead flow cytometry, RGS7-Galphao binding; actives lie on both sides | binding response (% of control), % at 10 µM; in the data active means binding response below about 49% or above about 150%; inconclusive means no clear call, values can overlap the other calls; inactive means in between;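 further: fluorescent Galphao held in activated GDP-AlF4 state binding bead-coupled RGS7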
# RGS8-Gao – regulators of human RGS8-Galphao interaction; multiplexed bead flow cytometry, RGS8-Galphao binding; actives lie on both sides; response (percent of control binding), % at 10 µM; 220,000 tested, 0.34% active; AID 1423; in the data active means response below about 60% or above about 140%; inactive means in between;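 further: Galphao activated as the GDP aluminium fluoride complex binding bead-coupled RGS8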
# RGS16-Gao HTS – RGS16-Galphao interaction regulator (human); O15492+P09471; bead-based flow cytometry RGS16-Galphao binding, fluorescence; actives lie on both sides; binding response (% of control), % at 10 µM; 220,000 tested, 0.38% active;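 further: Galphao activated by GDP with aluminum fluoride before binding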
# Target sequence (O15492 whole entry, looked up): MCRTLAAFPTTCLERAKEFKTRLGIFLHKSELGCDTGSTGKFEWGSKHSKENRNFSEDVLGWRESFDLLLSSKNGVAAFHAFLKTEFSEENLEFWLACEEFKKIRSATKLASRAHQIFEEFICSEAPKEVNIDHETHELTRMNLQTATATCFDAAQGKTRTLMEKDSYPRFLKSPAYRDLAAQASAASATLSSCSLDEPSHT
# Target sequence (P09471 whole entry, looked up): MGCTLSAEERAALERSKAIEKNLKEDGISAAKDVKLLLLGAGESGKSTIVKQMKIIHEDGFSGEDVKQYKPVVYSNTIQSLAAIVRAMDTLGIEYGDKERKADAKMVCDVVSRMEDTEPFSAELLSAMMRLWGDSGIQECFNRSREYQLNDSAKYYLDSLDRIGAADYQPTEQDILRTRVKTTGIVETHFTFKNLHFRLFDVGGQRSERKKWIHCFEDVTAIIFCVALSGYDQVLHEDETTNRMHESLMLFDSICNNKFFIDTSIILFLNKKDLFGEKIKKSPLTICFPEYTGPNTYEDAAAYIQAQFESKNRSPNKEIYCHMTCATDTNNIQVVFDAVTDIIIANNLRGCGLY
# GSH bead fluor – GSH bead compound fluorescence profile | GSH beads flow cytometry, compound fluorescence 488/530 nm; active compounds read high | fluorescence (KMESF) at 10 µM | 190,000 tested, 0.25% active | AID 1776; in the data active means fluorescence above about 89;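 further: glutathione beads carrying GST-tagged Bcl family fusion proteins plus one bare bead set; values are compound well signal with DMSO vehicle wells as background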
# Avidin bead fluor – compound fluoresces at 488/530 nm on avidin beads | AID 1775 | 220,000 tested, 0.38% active | compound fluorescence 488/530 nm, flow cytometry; active compounds read high | fluorescence (KMESF) at 10 µM; in the data active means fluorescence above about 47
# RGS4-Gao reg – modulates binding of RGS4 to human Galphao. P09471. Multiplexed bead flow cytometry; actives lie on both sides. binding response (% of control), % at 10 µM. 220,000 tested, 0.33% active. AID 1415; in the data active means binding response below about 49% or above about 150%; inactive means in between;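 further: fluorescent Galphao activated with aluminum fluoride binding bead-coupled RGS4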
# RGS4-Gao HTS – modulates binding between human RGS4 and Galphao | shares compounds with RGS16-Gao HTS | multiplexed bead flow cytometry, RGS–Galpha-o binding | RGS4–Galpha-o binding response, % at 10 µM | 1,600 tested, 99% active | AID 1504;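 further: fluorescently labeled Galpha-o bound to GDP with aluminium fluoride binding biotinylated RGS beads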
# Biotin-avidin – biotin-avidin bead binding disruption counter-screen; shares compounds with RGS16-Gao HTS; streptavidin beads, fluorescein-biotin binding, flow cytometry; inhibition, % at 10 µM; 1,700 tested, under 10 active; AID 1783;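 active means inhibition above 50%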;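 further: median green fluorescence of gated singlet beads compared with DMSO control wells; 0% = DMSO wells and 100% = complete loss of bead fluorescence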
# RGS8-Gao single – confirmation of regulators of human RGS8-Galphao interaction. shares compounds with RGS16-Gao HTS. bead-based flow cytometry RGS8-Galphao binding, fluorescence; actives lie on both sides. binding response (% of control), % at 10 µM. 1,700 tested, 3% active. AID 1836; in the data active means binding response below about 72% or above about 130%; inactive means in between;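 further: Galphao activated as GDP AlF4 complex before binding bead RGS8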
# RGS7-Gao single – confirmation of regulators of human RGS7-Galphao interaction; shares compounds with RGS16-Gao HTS; response (percent of control binding), % at 10 µM; 1,700 tested, 7.8% active; bead-based flow cytometry RGS7-Galphao binding; actives lie on both sides; in the data active means response below about 75% or above about 130%; inactive means in between;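 further: fluorescent Galphao activated with GDP and aluminum fluoride binding bead-coupled RGS7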
# RGS16-Gao single – RGS16-Galphao interaction regulation, single point confirmation | shares compounds with RGS16-Gao HTS | bead-based flow cytometry, RGS16-Galphao binding; actives lie on both sides | response (% of control binding), % at 10 µM | 1,700 tested, 4% active; in the data active means response below about 74% or above about 130%; inactive means in between;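 further: Galphao activated as the GDP aluminium fluoride complex binding bead-coupled RGS16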
# RGS4-Gao single – confirmation of regulators of human RGS4-Galphao interaction; shares compounds with RGS16-Gao HTS; AID 1840; RGS4-Galphao binding, multiplexed bead flow cytometry; actives lie on both sides; 1,700 tested, 4% active; binding response (% of control), % at 10 µM; in the data active means binding response below about 74% or above about 130%; inactive means in between
# RGS19-Gao single – RGS19-Galphao interaction regulation, single point confirmation | bead-based flow cytometry RGS19-Galphao binding; actives lie on both sides | 1,700 tested, 5% active | shares compounds with RGS16-Gao HTS | response (percent of control binding), % at 10 µM; in the data active means response below about 50% or above about 160%; inactive means in between;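 further: 100% = no compound control and 0% = blank background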
# * hit, by the source's call; ? = inconclusive; . = not tested or not shown; [ ] = remark or other dose. Most compounds without a hit are left out; they make up all but 1.2% or so of the library. Unless noted, how the calls were made is not given here.
SMILES,RGS7-Gao,RGS8-Gao,RGS16-Gao HTS,GSH bead fluor,Avidin bead fluor,RGS4-Gao reg,RGS4-Gao HTS,Biotin-avidin,RGS8-Gao single,RGS7-Gao single,RGS16-Gao single,RGS4-Gao single,RGS19-Gao single
Cc1ccc(-n2c(N)c(C(=O)N3CCOCC3)sc2=S)cc1,119.5,145.9*[activator],228.3,21,13,120.0,120.0*,.,.,.,.,.,.
COc1cc2c(cc1NC(=S)NC(=O)/C=C/c1ccco1)oc1ccccc12,98.8,89.0,21.1*,4,7,102.6,102.6*,0.1,102.8,102.5,100.1,102.5,76.7
Cc1ncsc1CCOC(=O)C1C2CC3CC(C2)CC1C3 (stereo not given),93.7,72.5,21.6*,9,1,91.9,91.9*,1.8,99.9,95.2,94.2,93.3,104.7
CCOC(=O)N1CCN(C(=O)C2c3cc(OC)c(OC)cc3C(=O)N3CCc4ccccc4C23)CC1 (stereo not given),106.6,108.8,115.6,32,6,108.5,.,.,.,.,.,.,.
N#CCCSCc1ccc(OCC(=O)O)cc1,99.0,102.5,102.8,5,8,100.1,.,.,.,.,.,.,.
CC1CN(C(=O)CSc2nc(-c3ccc(F)cc3)cs2)CC(C)O1 (stereo not given),96.2,87.9,80.6,20,10,99.4,.,.,.,.,.,.,.
O=C(c1ccc2nc(-c3ccccc3)c(-c3ccccc3)nc2c1)N1CCCCC1,?,96.2,93.3,.,.,96.0,.,.,.,.,.,.,.
N#Cc1c(-c2ccccc2)nc(N2CCCCCC2)[nH]c1=O,88.5,82.2,14.7*,52,3,86.0,86.0*,-0.4,101.2,103.7,103.8,103.1,94.9
CCOC(=O)c1ccccc1NC(=O)CN(c1ccc(OCC)cc1)S(C)(=O)=O,93.1,81.8,36.1,12,9,90.4,.,.,.,.,.,.,.
Cc1cc(NC(=O)Nc2ccc(F)cc2F)n(C)n1,101.4,98.1,100.0,13,11,100.3,.,.,.,.,.,.,.
CC[n+]1c(/C=C/C=C/N(C(C)=O)c2ccccc2)sc2cc(OC)ccc21,155.3*[activator],92.5,142.7,6,30,134.6,134.6*,.,.,.,.,.,.
CC(=O)N/N=C(\C)c1cccc(NC(=O)c2cccs2)c1,-112.2*,33.8*,42.6,12,-3,-635.8*,.,0.3,100.0,100.0,100.1,102.0,110.3
Cc1ccc2nc(C)c3c(c2c1)COC3,-39.6*,16.5*,79.5,11,-3,-72.7*,.,-0.9,111.1,99.2,115.0,102.4,107.2
CCOC(=O)c1c(-c2cccc3ccccc23)csc1NC(=O)C1C2CCC(O2)C1C(=O)O (stereo not given),96.8,99.4,98.9,18,15,97.7,.,.,.,.,.,.,.
CCc1ccc(NC(=O)CSc2ccccn2)cc1,96.2,100.9,104.5,17,10,94.4,.,.,.,.,.,.,.
CCOC(=O)c1cc(-c2cc(OC)c(OC)c(OC)c2)nc2c1c(=O)[nH]c(=O)n2Cc1ccccc1,?,97.9,99.3,16,9,98.5,.,.,.,.,.,.,.
